Compound activity deposited in PubChem BioAssay by NMMLSC.
Rac1 act GTP bind: modulators of GTP binding to human Rac1 activated mutant. AID 764. actives 0.11% (n = 190,000). P63000. GST-Rac1 activated beads, fluorescent GTP binding, flow cytometry; actives lie on both sides; 100% means binding = to untreated wells. percent activity (GTP binding), % at 10 µM;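 active = GTP binding at least 20 percentage points away from the 100% baseline, in either direction, so actives lie on both sides; inconclusive = Compound likely fluorescent itself, or too few beads counted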
HRas wt GTP bind: changes GTP binding to wildtype human HRas; actives 0.14% (n = 190,000); GTP binding activity, % at 10 µM; P01112; AID 759; GST-Ras wt beads, Bodipy-FL-GTP binding, flow cytometry; actives lie on both sides;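 active = GTP binding activity at least 20% away from the 100% baseline, either lowered as inhibitor or raised as activator; inconclusive = flagged as likely green fluorescent, judged across all proteins in the well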;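 also: 0% = unlabeled GTP competition control and 100% = no-compound control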
Target sequence (P01112 whole entry, looked up): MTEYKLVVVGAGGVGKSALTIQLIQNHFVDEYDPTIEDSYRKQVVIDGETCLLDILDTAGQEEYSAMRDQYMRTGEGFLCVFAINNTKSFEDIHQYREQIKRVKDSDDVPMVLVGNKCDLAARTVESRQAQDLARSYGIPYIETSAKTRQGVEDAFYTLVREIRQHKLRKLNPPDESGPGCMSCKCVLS
Rab2 wt GTP: changes GTP binding to wildtype dog Rab2A, up or down; P61105; GST-Rab2 wt beads, Bodipy-GTP binding, flow cytometry; GTP binding activity, % at 10 µM; actives 0.19% (n = 190,000); AID 760;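 active = GTP binding activity at least 20 points away from 100%, either lowered or raised; inconclusive = signal likely due to the compound's own green fluorescence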;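 also: 0% = beads with excess unlabeled GTP and 100% = no-compound control corrected for plate trend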
Rac1 wt GTP bind: human Rac1 wildtype GTP binding, inhibitors and activators | GST-Rac1 beads, fluorescent GTP binding, flow cytometry; actives lie on both sides; 0 = cold GTP competed, 100 = untreated | GTP binding activity (% of control), % at 10 µM | actives 0.27% (n = 190,000);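 active = GTP binding activity at least 20 points away from the 100% control level, either lower or higher; inconclusive = compound flagged as likely green fluorescent, judged across all proteins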
Cdc42 wt: modulators (inhibitors or activators) of GTP binding to human Cdc42 wildtype; percent activity (GTP binding), % at 10 µM; GST-Cdc42 beads, Bodipy-GTP binding, flow cytometry; actives lie on both sides; actives 0.2% (n = 190,000); P60953;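 active = percent activity GTP binding at least 20 points away from the 100% baseline, either down as inhibitor or up as activator; inconclusive = compound flagged as likely green fluorescent from well-wide comparison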;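 also: median bead fluorescence of bound Bodipy-FL-GTP at 100 nM; 0% = excess unlabeled GTP control and 100% = no compound control; below 100% means less GTP binding so inhibitor and above means activator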
Target sequence (P60953 whole entry, looked up): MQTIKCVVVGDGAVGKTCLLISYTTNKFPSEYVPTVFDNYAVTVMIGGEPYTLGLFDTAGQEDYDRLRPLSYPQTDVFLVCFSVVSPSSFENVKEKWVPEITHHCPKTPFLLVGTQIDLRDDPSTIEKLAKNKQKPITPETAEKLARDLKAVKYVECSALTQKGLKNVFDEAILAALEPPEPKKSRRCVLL
Rab7 wt GTP bind: dog Rab7 wildtype GTP binding, inhibitors and activators; actives 0.055% (n = 190,000); GTP binding activity (percent of control), % at 10 µM; GST-Rab7 beads, fluorescent GTP binding, flow cytometry; actives lie on both sides; untreated = 100%, excess cold GTP = 0%;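 active = fluorescent GTP binding to Rab7 beads changed by at least 20 points from the 100% baseline, either direction, mostly lower; inconclusive = compound itself probably fluorescent, or too few beads counted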;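 also: median green fluorescence of bound Bodipy-FL-GTP per Rab7 bead population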
* marks the source's active call; other numbers are inactive results; ? = inconclusive; nt = not tested or not shown; [ ] = dose if it differs, or a comment. In the library only some 0.4% were active in any assay of this set; here they are far more common.

SMILES	Rac1 act GTP bind	HRas wt GTP bind	Rab2 wt GTP	Rac1 wt GTP bind	Cdc42 wt	Rab7 wt GTP bind
N#Cc1ccc2ccn(CC(=O)N3CCCc4ccccc43)c2c1	106	109	109	129*[activator]	109	110
O=[N+]([O-])c1cc(Br)c(O)c(C=Nc2ccc(N3CCOCC3)cc2)c1	84	88	87	84	79*	97
Oc1ccc(NC(=S)N=Nc2c(O)[nH]c3ccc(Br)cc23)cc1	90	80	79*	79*	79*	92
Cc1sc2ncnc(N/N=C/c3ccc(O)cc3)c2c1C	93	80	77*	82	93	88
O=C(Oc1c(Br)cc(C(=S)N2CCOCC2)cc1Br)c1ccc(Cl)cc1	77*	80	78*	80	75*	88
Cc1ccc(C(=O)Nn2c(O)c(C=C3N=c4ccccc4=N3)sc2=S)cc1	79*	73*	81	72*	73*	86
Cn1c(SCc2nnc(-c3ccccc3)o2)nc2ccccc21	100	100	103	102	101	106
Cc1ccc(NC(=S)NNC(=O)c2c(Cl)c(C)nn2C)cc1	97	99	99	100	100	96
C=CCN1C(=NC(=O)CCCC(=O)O)SC2CS(=O)(=O)CC21 (stereo unspecified)	99	97	99	100	104	76*
COC(=O)c1ncn(C2OC(COC(C)=O)C(OC(C)=O)C2OC(C)=O)n1 (stereo unspecified)	100	102	98	104	98	101
COc1ccccc1C(=O)Nc1ccc(Br)cc1C	94	95	98	96	94	104
S=c1nc(-c2sccc2OCc2ccc(Cl)cc2Cl)[nH][nH]1	92	96	95	99	94	103
Clc1ccc(-c2ccc(/C=N/Nc3nncc(-c4ccccc4)n3)o2)cc1	94	96	96	94	98	92
CC(C)C(NC(=O)CSCc1ccc([N+](=O)[O-])cc1)C(C)C	102	100	99	102	99	97
CCOC(=O)/C=C1\SCC(=O)N1CCOc1cccc(Br)c1	84	62*	79*	86	83	73*
O=[N+]([O-])c1ccc(/C=N/N=C/c2ccc([N+](=O)[O-])o2)o1	90	91	91	95	92	91
COc1ccc(CCNC(=O)NC2CCCCC2)cc1OC	95	96	97	96	97	96
Cn1c(=O)n(Cc2ccc(F)cc2)c(=O)c2c1nc1n2CCN1Cc1ccco1	89	81	77*	75*	80	92
Cc1ccc(OCCn2cnc3cc([N+](=O)[O-])ccc3c2=O)cc1	87	82	79*	90	79*	100
CCn1c2ccccc2c2nc3cc(C(=O)O)ccc3nc21	87	85	84	77*	83	98
COc1ccc(-c2c3c(nc4sc5c(=O)[nH]c(C)nc5c24)CCC3)cc1	89	81	76*	76*	81	87
O=C(CSc1cccc[n+]1[O-])c1cc(Cl)ccc1Cl	96	100	100	97	98	107
Nc1c(S(=O)(=O)c2cccs2)c2nc3ccccc3nc2n1/N=C/c1cccc(O)c1	64*	47*	46*	64*	45*	73*
COc1ccc(-c2cc(C(F)(F)F)n3nc(C(=O)O)cc3n2)cc1OC	85	86	80	77*	81	84
COc1cc(/C=N/NC(=O)CCN2CCN(c3ccccc3)CC2)cc(OC)c1OC	90	86	80	79*	87	94
SMILES	Rac1 act GTP bind	HRas wt GTP bind	Rab2 wt GTP	Rac1 wt GTP bind	Cdc42 wt	Rab7 wt GTP bind
CNc1ncc(C(=O)c2ccc(Br)cc2)s1	106	101	99	121*[activator]	106	100
O=S1(=O)N=C(N(CCO)/N=C/C=C/c2ccccc2)c2ccccc21	80	70*	72*	61*	79*	84
c1ccc(Nc2nc(-c3ccccn3)cs2)cc1	98	102	101	105	102	104
O=c1c2ccccc2nc2ccc(NCc3cccs3)nn12	88	79*	74*	74*	76*	91
CCOC(=O)c1c(C=O)c2sc(C)cc2n1C	96	96	95	98	93	95
CC(C)(C)OC(=O)NCCCC[C@H](NC(=O)c1nc[nH]c1C(=O)NC(c1ccccc1)c1ccccc1)C(=O)OC(C)(C)C	93	94	93	97	92	93
NC(=S)N=Nc1c(O)[nH]c2ccc(F)cc12	89	76*	74*	76*	84	85
O=C(c1ccccc1Sc1ccccc1[N+](=O)[O-])N1CCCCC1	94	96	98	96	91	100
Cc1ccc(S(=O)(=O)ON=C2CCN(S(=O)(=O)c3ccccc3)CC2)cc1	97	97	97	97	95	99
COc1cccc(NC(=O)CSc2nc3c([nH]c4ccccc43)c(=O)n2C)c1	99	112	116	123*[activator]	113	115
Cc1ccccc1-n1c(SCc2c(C)noc2C)nnc1-c1ccncc1	96	99	95	98	97	98
Cc1c(NS(=O)(=O)c2ccc3c(c2)Cc2ccccc2-3)c(=O)n(-c2ccccc2)n1C	76*	85	81	80	78*	90
C/C=C/c1ccccc1OCc1ccc(C(=O)O)o1	146*[activator]	145*[activator]	149*[activator]	194*[activator]	161*[activator]	134*[activator]
Cc1ccc(C(=O)CC2(O)C(=O)N(C)c3ccccc32)s1 (stereo unspecified)	96	100	99	97	98	105
CCCCC(=O)Nc1sc2c(c1C#N)CC(C)(C)OC2	100	101	98	107	103	104
CNCCCCOc1ccc(C(C)(C)C)cc1Cl	94	98	104	99	102	107
CCn1cc(C=C2C(=O)c3ccccc3C2=O)c2ccccc21	81	77*	81	74*	78*	83
O=C(Nc1nccs1)c1ccc(-c2cccc([N+](=O)[O-])c2)o1	86	84	84	76*	82	102
Cc1onc(-c2c(F)cccc2Cl)c1C(=O)Nc1cccc(S(=O)(=O)NCc2ccco2)c1	90	96	96	91	92	102
COc1ccc(NC(=O)COC(=O)c2ccc(OCc3c(C)noc3C)cc2)cc1OC	98	101	100	103	102	101
O=C1Nc2ccc(Br)cc2C12NNc1ccccc1O2 (stereo unspecified)	89	82	83	84	79*	96
